Residue numbers refer to the chain shown, from its start.
How the values were obtained:
Experiment in all cases: PBM; 200 nM protein, PBS
Details in all cases: dsDNA, one strand shown
NKX2-4 [1] = target: T1, NKX2-4 (Homo sapiens, UniProt Q9H2Z4 175-261, P217L)
T1 sequence: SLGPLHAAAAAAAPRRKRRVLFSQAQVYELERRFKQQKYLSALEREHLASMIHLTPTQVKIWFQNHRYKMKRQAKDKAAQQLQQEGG

NKX2-4 [2] = target: T2, NKX2-4 (Homo sapiens, UniProt Q9H2Z4 175-261, T231S)
T2 sequence: T1 sequence with L43P, T57S

NKX2-4 [3] = target: T3, NKX2-4 (Homo sapiens, UniProt Q9H2Z4 175-261)
T3 sequence: T1 sequence with L43P

NKX2-4 [4] = target: T4, NKX2-4 (Homo sapiens, UniProt Q9H2Z4 175-261, R246Q)
T4 sequence: T1 sequence with L43P, R72Q

HOXC10 [5] = target: HOXC10 (Homo sapiens, UniProt Q9NYD6 254-340)
HOXC10 [6] = target: HOXC10 (Homo sapiens, UniProt Q9NYD6 254-340, K271E)
HOXC10 (Homo sapiens, UniProt Q9NYD6 254-340, K271E), sequence (Q9NYD6 254-340 K271E): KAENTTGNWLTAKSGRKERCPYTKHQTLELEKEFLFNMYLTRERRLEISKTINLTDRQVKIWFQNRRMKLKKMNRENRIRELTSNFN

HOXC10 (Homo sapiens, UniProt Q9NYD6 254-340), sequence (Q9NYD6 254-340): as the sequence (Q9NYD6 254-340 K271E) above, with E18K counted along it

Row | Sequence | binding signal (NKX2-4 [1]) | binding signal (NKX2-4 [2]) | binding signal (NKX2-4 [3]) | binding signal (NKX2-4 [4]) | binding signal (HOXC10 [5]) | binding signal (HOXC10 [6])
1 | GGCGTGCA | 9.59 upbm affinity estimate (log intensity, higher = more binding, comparable within an allelic series) | 9.54 upbm affinity estimate (log intensity, higher = more binding, comparable within an allelic series) | 9.62 upbm affinity estimate (log intensity, higher = more binding, comparable within an allelic series) | 9.63 upbm affinity estimate (log intensity, higher = more binding, comparable within an allelic series) |  | 
2 | ACTCCTCG | 11.6 upbm affinity estimate (log intensity, higher = more binding, comparable within an allelic series) | 11.8 upbm affinity estimate (log intensity, higher = more binding, comparable within an allelic series) | 11.5 upbm affinity estimate (log intensity, higher = more binding, comparable within an allelic series) |  |  | 
3 | AGCCTCAG | 9.76 upbm affinity estimate (log intensity, higher = more binding, comparable within an allelic series) | 9.76 upbm affinity estimate (log intensity, higher = more binding, comparable within an allelic series) | 9.79 upbm affinity estimate (log intensity, higher = more binding, comparable within an allelic series) | 9.76 upbm affinity estimate (log intensity, higher = more binding, comparable within an allelic series) | 10.1 upbm affinity estimate (log intensity, higher = more binding, comparable within an allelic series) | 10.1 upbm affinity estimate (log intensity, higher = more binding, comparable within an allelic series)
4 | ATCCCTCC | 9.86 upbm affinity estimate (log intensity, higher = more binding, comparable within an allelic series) | 9.87 upbm affinity estimate (log intensity, higher = more binding, comparable within an allelic series) | 9.86 upbm affinity estimate (log intensity, higher = more binding, comparable within an allelic series) | 9.77 upbm affinity estimate (log intensity, higher = more binding, comparable within an allelic series) |  | 

From paper PMC11006913
